“And” between values parts separate entries of the source, which are not always exact repeats. Identical values can stand only once. The source made the active and inactive calls. Rule for the calls: active = hit-call score of the fitted dose curve at least 0.9, where 1 is the maximum; inconclusive = response in the unintended direction; inactive = score below 0.9.

The values below come from PubChem BioAssay (EPA / NIEHS).

Chain of human CYP1A2, CYP1A2 (gene 1544) (P05177 whole entry, looked up): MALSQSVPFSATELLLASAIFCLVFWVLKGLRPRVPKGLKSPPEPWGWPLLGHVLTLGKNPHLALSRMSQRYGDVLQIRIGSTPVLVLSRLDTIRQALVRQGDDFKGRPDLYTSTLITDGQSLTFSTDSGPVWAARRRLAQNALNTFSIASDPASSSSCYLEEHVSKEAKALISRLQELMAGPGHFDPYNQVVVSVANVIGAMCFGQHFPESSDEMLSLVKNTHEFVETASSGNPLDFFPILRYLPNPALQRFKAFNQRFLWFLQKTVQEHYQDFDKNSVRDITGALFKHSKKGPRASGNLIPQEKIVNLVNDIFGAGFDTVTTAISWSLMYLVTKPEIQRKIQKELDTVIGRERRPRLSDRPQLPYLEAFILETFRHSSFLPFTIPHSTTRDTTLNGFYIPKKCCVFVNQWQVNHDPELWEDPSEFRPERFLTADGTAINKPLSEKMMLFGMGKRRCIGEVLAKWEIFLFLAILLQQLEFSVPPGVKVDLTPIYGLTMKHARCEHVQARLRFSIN

The assay concerns the target human CYP1A2, CYP1A2 (gene 1544) (UniProt P05177). Briefly: NVS_ADME_hCYP1A2: NovaScreen (NVS) CYP450-related Enzyme Activity (ADME) Assay for human CYP1A2 (AID 2283102).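 For AC50: potency for inhibition since loss of fluorescence marks reduced CYP1A2 activity.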 How it is done: NVS_ADME_hCYP1A2 is a biochemical, single-readout assay that uses extracted gene-proteins from insect cells in a cell-free assay. Measurements were taken 0.5 hour after chemical dosing in a 96-well plate.NVS_ADME_hCYP1A2 is one of one assay component(s) measured or calculated from the NVS_ADME_hCYP1A2 assay. It is designed to make measurements of enzyme activity, a form of enzyme reporter, as detected with fluorescence intensity signals by Fluorescence technology.Data from the assay component NVS_ADME_hCYP1A2 was analyzed into 1 assay endpoint. This assay endpoint, NVS_ADME_hCYP1A2, was analyzed in the positive analysis fitting direction relative to Acetonitrile as the negative control and baseline of activity. Using a type of enzyme reporter, loss-of-signal activity can be used to understand changes in the enzymatic activity as they relate to the gene CYP1A2. Furthermore, this assay endpoint can be referred to as a primary readout, because this assay has produced multiple assay endpoints where this one serves a enzymatic activity function. To generalize the intended target to other relatable targets, this assay endpoint is annotated to the cyp intended target family, where the subfamily is xenobiotic metabolism.
Binding assays used specific radioligands (tritiated, iodinated) with non-radioactive competitive displacement ligands in agonist or antagonist protocols (as indicated) and various reference compounds and inhibitors to titrate specific binding to receptors and transporters. Most enzyme assays (CYPs, kinases, phosphatases, proteases, HDACs) used recombinant protein and specific substrates (fluorescence mostly, some colorimetric and radioactive) and inhibitors, followed by a biochemical separation of substrate and product. All assays for the biochemical HTS were initially run in duplicate at a single concentration (10 uM for CYP450 assays and 25 uM for all others). […] Each assay was run with positive and negative controls, and concurrent controls on every plate. The follow-up (secondary) screen tested active chemical-pairs in concentration series, as well as a few additional assays not tested in the primary screen, some selected negative inactives, and several cases re-run in the concentration series for confirmatory purposes.
Take `CNC(=S)S`: the compound was called inactive. In general, AC50 refers to the midpoint of the concentration-response curve, whichever way the signal moves. `COC(=O)N(OC)c1ccccc1COc1ccn(-c2ccc(Cl)cc2)n1`: the AC50 is 0.912 µM (active). Consider `COP(=S)(OC)Oc1nc(Cl)c(Cl)cc1Cl`, for which the compound was classed as inactive. Still for that read-out and setting: for `C#CCOS(=O)OC1CCCCC1Oc1ccc(C(C)(C)C)cc1` (centres undefined) the value was “inactive”. Take `CCOC(=O)C(Cl)Cc1cc(-n2nc(C)n(C(F)F)c2=O)c(F)cc1Cl` (centres undefined): the result was inactive. Turning to `C=CC1(C)OC(=O)N(c2cc(Cl)cc(Cl)c2)C1=O` (centres undefined), the call was inactive.

Consider `Cc1ccc(-c2c(Cl)nc(C#N)n2S(=O)(=O)N(C)C)cc1`, for which the AC50 was 5.8 µM (active). `Fc1ccc(Oc2ccnc3cc(Cl)cc(Cl)c23)cc1`: the AC50 is 7.42 µM (active).

As for `CCOP(=S)(OCC)SCn1c(=O)oc2cc(Cl)ccc21`, the AC50 is 2 µM (active). Consider `CCCCOC(=O)c1ccccc1C(=O)OCCCC`, for which the AC50 is 7.03 µM (active) and 7.88 µM (active).

Turning to `CCNc1nc(Cl)nc(NC(C)C)n1`, the AC50 is 14.8 µM (active) and 9.2 µM (active). On the same count and under the same terms, for `CC1=C(C(=O)Nc2ccccc2)SCCO1` the value was 6.47 µM (active). `CC(C)Oc1cc(-n2nc(C(C)(C)C)oc2=O)c(Cl)cc1Cl`: the AC50 was 6.42 µM (active).

`CCOC(=O)CC(SP(=S)(OC)OC)C(=O)OCC` (centres undefined): the AC50 was 0.837 µM (active).
